# Data published in the supplement of paper PMC9135407.
# Several values for one entry are separate records, joined by “and”; a condition that tells them apart may be missing. Equal values may be shown once. Where a name gives a salt, the structure may show the parent alone. About 620 (11%) of roughly 5,800 compounds showed activity. For the sample, actives were picked, then their nearest neighbours and some compounds at random. Unmarked numbers belong to inactive results.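 Rule for the calls: active = score above a cut-off or among the top three wells of a plate; in these data no inactive exceeds 0.85.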
# System: primary human hepatic stellate cells (donor 1)
# Test: scaled lipid accumulation score (0 = DMSO-like, 1 = nortriptyline-like); higher = stronger HSC inactivation (lipid re-accumulation), active = hit call of the paper
# Details: 48 h
# [1] = library stock concentration: 1 mM
# [2] = library stock concentration: 3.33 mM
# [3] = library stock concentration: 10 mM
# [4] = library stock concentration: 80 uM
# [5] = library stock concentration: 400 uM
# [6] = library stock concentration: 2 mM
smiles,measurement,setting,value
CC#CCC(C)[C@@H](O)/C=C/[C@@H]1[C@H]2C/C(=C/CCCC(=O)O)C[C@H]2C[C@H]1O (stereo partly drawn) [15(R)-Iloprost],scaled lipid accumulation score,[1],≤ 0
CC(C)(C(=O)NCC(F)(F)C(F)(F)F)C(=O)N[C@@H]1C(=O)Nc2ccccc2-c2ccccc21,scaled lipid accumulation score,[2],≤ 0
same,scaled lipid accumulation score,[3],≤ 0
CC(=O)Nc1c(I)cc(I)c(C(=O)O)c1I [Acetriazoic acid],scaled lipid accumulation score,library stock concentration: 3.6 mM,0.001
same,scaled lipid accumulation score,[3],≤ -0.027
CSc1nc(-c2ccnc(NC(C)c3ccccc3)c2)c(-c2ccc(F)cc2)[nH]1 (stereo not given) [p38 MAP Kinase Inhibitor III],scaled lipid accumulation score,[2],≤ 0
CCCCCCCCCCCCCCCC(=O)OC(CC(=O)O)C[N+](C)(C)C (racemic) [Palmitoyl-DL-Carnitine chloride],scaled lipid accumulation score,[3],0.446
[O-]/[N+](=N\O[C@@H]1O[C@H](CO)[C@H](O)[C@H](O)[C@H]1O)N1CCCC1 [.beta.-Gal-NONOate],scaled lipid accumulation score,[1],≤ 0
CCCCC/C=C\C/C=C\CCCCCCCC(=O)O [Linoleic Acid (peroxide free)],scaled lipid accumulation score,[1],0.024
CCCCC/C=C\C/C=C\CCCCCCCC(=O)O [Linoleic acid],scaled lipid accumulation score,[1],≤ -0.021
CCCCC[C@H](O)/C=C/[C@H]1C(=O)C[C@H](O)[C@@H]1C/C=C\CCCC(=O)O [Prostaglandin  D2],scaled lipid accumulation score,[1],≤ -0.021
CCCCC[C@H](O)/C=C/[C@H]1C(=O)C[C@H](O)[C@@H]1C/C=C\CCCC(=O)O [Prostaglandin D2],scaled lipid accumulation score,[1],≤ 0
COc1cc2nccc(Oc3ccc(NC(=O)C4(C(=O)Nc5ccc(F)cc5)CC4)cc3)c2cc1OC,scaled lipid accumulation score,[4],0.011
same,scaled lipid accumulation score,[5],≤ -0.016
same,scaled lipid accumulation score,[6],0.189
same,scaled lipid accumulation score,[2],0.757
same,scaled lipid accumulation score,[3],0.459 and 0.491
COc1cc2c(Oc3ccc(NC(=O)C4(C(=O)Nc5ccc(F)cc5)CC4)cc3F)ccnc2cc1OCCCN1CCOCC1 [listing 1 of 2 here],scaled lipid accumulation score,[2],1.09 (active)
COc1cc2c(Oc3ccc(NC(=O)C4(C(=O)Nc5ccc(F)cc5)CC4)cc3F)ccnc2cc1OCCCN1CCOCC1 [listing 2 of 2 here],scaled lipid accumulation score,[4],0.524
same,scaled lipid accumulation score,[5],0.545
same,scaled lipid accumulation score,[6],0.834
same,scaled lipid accumulation score,[3],0.842 and 0.706
COc1cc2nccc(Oc3ccc(NC(=O)C4(C(=O)Nc5ccc(F)cc5)CC4)cc3)c2cc1OC [Cabozantinib malate (XL184)],scaled lipid accumulation score,[2],0.354
same,scaled lipid accumulation score,[3],0.677
O=C(Nc1cccc(Nc2ncc(Br)c(NCCc3cnc[nH]3)n2)c1)N1CCCC1,scaled lipid accumulation score,[4],≤ 0
same,scaled lipid accumulation score,[5],≤ 0 and ≤ -0.005
same,scaled lipid accumulation score,[6],≤ 0 and ≤ -0.005
same,scaled lipid accumulation score,[2],≤ 0
same,scaled lipid accumulation score,[3],0.029 and 0.7
O=C(Nc1cccc(Nc2ncc(Br)c(NCCc3c[nH]cn3)n2)c1)N1CCCC1,scaled lipid accumulation score,[3],0.978 (active)
O=C(NCCCNc1nc(Nc2cccc(NC(=O)N3CCCC3)c2)ncc1I)c1cccs1 [listing 1 of 4 here],scaled lipid accumulation score,[3],1.2 (active)
O=C(NCCCNc1nc(Nc2cccc(NC(=O)N3CCCC3)c2)ncc1I)c1cccs1 [listing 2 of 4 here],scaled lipid accumulation score,[4],≤ -0.016
same,scaled lipid accumulation score,[5],≤ -0.016 and ≤ -0.005
same,scaled lipid accumulation score,[6],≤ -0.016 and 0.235
same,scaled lipid accumulation score,[2],0.048
O=C(NCCCNc1nc(Nc2cccc(NC(=O)N3CCCC3)c2)ncc1I)c1cccs1 [listing 3 of 4 here],scaled lipid accumulation score,[3],1.07 (active)
NCCC(=O)NCCc1c[nH]cn1 [Carcinine],scaled lipid accumulation score,,0.074
O=C(NCCCNc1nc(Nc2cccc(NC(=O)N3CCCC3)c2)ncc1I)c1cccs1 [listing 4 of 4 here],scaled lipid accumulation score,[3],0.937 (active)
CC(=O)Oc1ccc2c(c1)CCC1C2CC[C@]2(C)C(=O)CCC12 (stereo not given in full) [Estrone acetate],scaled lipid accumulation score,[3],≤ 0
CCCCn1c(=O)c2c(ncn2CC(C)=O)n(CCCC)c1=O [Denbufylline],scaled lipid accumulation score,library stock concentration: 6.2 mM,≤ -0.006
CCCCc1nc2ccn(Cc3cccs3)c(=O)c2n1Cc1ccc(-c2ccccc2-c2nn[nH]n2)cc1,scaled lipid accumulation score,[3],≤ -0.006
Cc1cc(C(=O)O)sc1C(N)C(=O)O (stereo not given),scaled lipid accumulation score,[3],0.007
CCCn1c(=O)[nH]c(=O)c2[nH]cnc21 [3-n-Propylxanthine],scaled lipid accumulation score,[3],≤ 0
CCOC(=O)c1[nH]c2cc(Cl)ccc2c1C(C(=O)NC(C)(C)C)N(C=O)Cc1ccc(Cl)cc1 (stereo not given),scaled lipid accumulation score,[2],≤ -0.009
same,scaled lipid accumulation score,[3],0.547
Nc1nc(SCc2ccc([N+](=O)[O-])cc2)c2ncn([C@@H]3O[C@H](CO)[C@H](O)C3O)c2n1 (stereo partly drawn) [S-(4-Nitrobenzyl)-6-thioguanosine],scaled lipid accumulation score,[3],0.41
O=C(O)CCC/C=C\C[C@H]1[C@@H](O)CC(=O)[C@@H]1/C=C/[C@@H](O)CCc1ccccc1 [17-phenyl trinor Prostaglandin D2],scaled lipid accumulation score,[1],≤ 0
CNc1nc(-c2ccc3c(N)n[nH]c3c2)cc(N2C[C@@H](C(=O)NC3CCCCC3)CC[C@H]2C)n1,scaled lipid accumulation score,[4],≤ -0.016
same,scaled lipid accumulation score,[5],≤ -0.016
same,scaled lipid accumulation score,[6],≤ -0.016
same,scaled lipid accumulation score,[2],≤ 0
same,scaled lipid accumulation score,[3],0.741 and 0.773
CN(NC(=O)CC(=O)NN(C)C(=S)c1ccccc1)C(=S)c1ccccc1 [Elesclomol (STA-4783)],scaled lipid accumulation score,[2],≤ 0
same,scaled lipid accumulation score,[3],≤ 0
Cn1c(-c2ccc3c(c2)OCO3)cc(=O)c2ccccc21 [Graveoline],scaled lipid accumulation score,,≤ 0
O=c1cc(-c2ccccc2F)[nH]c2cc3c(cc12)OCO3 [CHM-1 hydrate],scaled lipid accumulation score,[3],0.875 (active)
O=C(NC(NC(=S)Nc1ccc(F)c([N+](=O)[O-])c1)C(Cl)(Cl)Cl)C(c1ccccc1)c1ccccc1 (stereo not given),scaled lipid accumulation score,[4],≤ 0
same,scaled lipid accumulation score,[5],0.081
same,scaled lipid accumulation score,[6],0.01
same,scaled lipid accumulation score,[2],≤ -0.009
same,scaled lipid accumulation score,[3],0.019 and 0.171 and 0.352
O=C(NC1CCNCC1)c1n[nH]cc1NC(=O)c1c(Cl)cccc1Cl,scaled lipid accumulation score,[4],0.367
same,scaled lipid accumulation score,[5],0.117 and 0.282
same,scaled lipid accumulation score,[6],0.26 and 0.49
same,scaled lipid accumulation score,[2],0.109
same,scaled lipid accumulation score,[3],0.212 and 0.239 and 0.462
C[C@H](CCCO)[C@H]1CC[C@H]2[C@@H]3[C@H](O)C[C@H]4C[C@H](O)CC[C@]4(C)[C@H]3C[C@H](O)[C@]12C [Petromyzonol],scaled lipid accumulation score,[1],0.043
Cn1cc(-c2ccc(F)c(C(F)(F)F)c2)nc1C1CCN(c2ncnc3[nH]ncc23)CC1,scaled lipid accumulation score,[4],0.021
same,scaled lipid accumulation score,[5],0.015
same,scaled lipid accumulation score,[6],0.054
same,scaled lipid accumulation score,[3],0.371
CCc1ccc2c(O)c3c(cc2c1C(=O)OC)C(=O)c1c(O)ccc(O)c1C3=O [Bisanhydrorutilantinone],scaled lipid accumulation score,[3],0.11
CCCCC[C@@H](O)/C=C/[C@@H]1[C@@H](C/C=C\CCCC(=O)O)[C@@H](O)C[C@H]1O [15(R)-Prostaglandin F2.alpha.],scaled lipid accumulation score,[1],≤ 0
C=C1CC2(O)OC3(CC2C(C)C)C(C)CCC13 (stereo not given) [Curcumol],scaled lipid accumulation score,[2],≤ 0
same,scaled lipid accumulation score,[3],≤ 0
CCn1c2ccccc2c2cc(CNC)ccc21.Cl,scaled lipid accumulation score,[3],0.872 (active)
CCn1c(=O)[nH]c2ccccc21,scaled lipid accumulation score,[3],≤ -0.006
CCn1c2ccccc2c2cc(Nc3ccnc(NCCCN4CCOCC4)n3)ccc21,scaled lipid accumulation score,[2],0.673
same,scaled lipid accumulation score,[3],0.087
CCCCCCCC/C=C\CCCCCCCC(=O)NCCS(=O)(=O)O [N-Oleoyl Taurine],scaled lipid accumulation score,[1],0.011
C[C@@H](Oc1cc(-c2cnn(C3CCNCC3)c2)cnc1N)c1c(Cl)ccc(F)c1Cl [listing 1 of 2 here],scaled lipid accumulation score,[2],0.909 (active)
same,scaled lipid accumulation score,[3],0.863 (active)
CC(Oc1cc(-c2cnn(C3CCNCC3)c2)cnc1N)c1c(Cl)ccc(F)c1Cl [(S)-crizotinib],scaled lipid accumulation score,[2],0.504
same,scaled lipid accumulation score,[3],0.396
C[C@@H](Oc1cc(-c2cnn(C3CCNCC3)c2)cnc1N)c1c(Cl)ccc(F)c1Cl [listing 2 of 2 here],scaled lipid accumulation score,[4],≤ 0
same,scaled lipid accumulation score,[5],0.145
same,scaled lipid accumulation score,[6],0.477
same,scaled lipid accumulation score,[3],0.242
CCCCCCCCCCCCCCCCOC[C@H](COP(=O)([O-])OCC[N+]1(C)CCCC1)OC(C)=O [Pyrrolidino PAF C-16],scaled lipid accumulation score,[1],≤ 0
C[N+]1(C)CCCC1C(=O)O (stereo not given) [Stachydrine hydrochloride],scaled lipid accumulation score,,0.046
O=C(/C=C\n1cnc(-c2cc(C(F)(F)F)cc(C(F)(F)F)c2)n1)N1CC(F)(F)C1,scaled lipid accumulation score,[2],≤ -0.009
same,scaled lipid accumulation score,[3],0.294
CCCCC[C@](C)(O)/C=C/[C@@H]1[C@@H](C/C=C\CCCC(=O)OC)[C@@H](O)C[C@H]1O [15(S)-15-methyl Prostaglandin F2.alpha. methyl ester],scaled lipid accumulation score,[1],≤ 0
CC(N)(Cc1ccc(O)cc1)C(=O)O (racemic) [DL-alpha-Methyl-p-tyrosine],scaled lipid accumulation score,[3],0.213
CC(Cc1ccccc1)(NC(=O)CN)c1ccccc1 (stereo not given) [Remacemide hydrochloride],scaled lipid accumulation score,[3],0.479
CC(Cc1ccccc1)(NC(=O)CN)c1ccccc1 (racemic),scaled lipid accumulation score,[3],0.922 (active)
COc1ccc(-c2cc(=O)c3c(O)c(OC)c(OC)cc3o2)cc1O [Eupatorin],scaled lipid accumulation score,[3],0.725
CC(C)Cn1c(=O)n(C)c(=O)c2nc[nH]c21 [Isobutylmethylxanthine],scaled lipid accumulation score,library stock concentration: 9 mM,≤ 0
O=C[C@H](O)[C@@H](O)[C@H](O)CO [Xylose],scaled lipid accumulation score,[2],≤ 0
same,scaled lipid accumulation score,[3],0.028
CN1CC2c3ccccc3Oc3ccc(Cl)cc3C2C1 (stereo not given) [Asenapine],scaled lipid accumulation score,[2],0.156
same,scaled lipid accumulation score,[3],0.752
CN1CCN(C2=Cc3ccccc3Oc3ccc(Cl)cc32)CC1.O=C(O)/C=C/C(=O)O,scaled lipid accumulation score,[3],1.01 (active)
CN1CC2c3ccccc3Oc3ccc(Cl)cc3C2C1 (stereo not given) [Asenapine maleate],scaled lipid accumulation score,[3],0.772
CN1CCN(C2=Nc3ccccc3Oc3ccc(Cl)cc32)CC1,scaled lipid accumulation score,[3],0.608
CN1CCN(C2=Nc3ccccc3Oc3ccc(Cl)cc32)CC1 [Loxapine succinate],scaled lipid accumulation score,,0.3
same,scaled lipid accumulation score,library stock concentration: 4.5 mM,0.253
same,scaled lipid accumulation score,[3],0.708 and 0.486
CN1CCN(C2=Nc3ccccc3Oc3ccc(Cl)cc32)CC1 [Loxapine Succinate],scaled lipid accumulation score,[2],≤ 0
same,scaled lipid accumulation score,[3],0.493
